Source: the supplement of paper PMC10338343
± gives the standard deviation.

Key:
[1] = tested on: MILI (PIWIL2) piRISC loaded with piRNA #1 (26 nt); assay: pre-steady-state target cleavage rate (min^-1); guide: piRNA #1 5'p-UGAGGUAGUAGGUUGUAUAGUAUCCA; higher = faster piRNA-guided slicing of the target; details: auxiliary factor: 500 nM mouse GTSF1
Outline: (§1)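 A transcribed, DNA-blocked target RNA library (0.1 nM) and 1 nM active affinity-purified piRISC bearing one synthetic guide were incubated in HEPES–potassium acetate buffer at 33 °C for 0–8 or 0–960 min, either with or without 500 nM GTSF1 partner protein. Uncleaved targets were sequenced, normalised to depth and to weakly complementary targets, and pooled over three trials, with k3 capped at 0.0001 min^-1. The pre-steady-state cleavage rate was derived with a burst-and-steady-state fit.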

[2] = tested on: EfPiwi piRISC loaded with piRNA #1 (26 nt); assay: pre-steady-state target cleavage rate (min^-1); auxiliary factor: 500 nM Ephydatia muelleri Gtsf1; guide: piRNA #1 5'p-UGAGGUAGUAGGUUGUAUAGUAUCCA; MIWI and MILI are mouse PIWI proteins and EfPiwi is from a freshwater sponge; tags in brackets are library labels; higher = faster piRNA-guided slicing of the target
Outline: as §1

For GGAGACCUAUGUAUACAACCUACUACUCUCA, the “pre-steady-state target cleavage rate” value [1] was 0.117 ± 0.013 and the “pre-steady-state target cleavage rate” value [2] was under 0.0001.

GGAGUGGAUACUAUACUACGUACUACCUCA was tested, and the “pre-steady-state target cleavage rate” value [1] was 0.042 ± 0.0043 and the “pre-steady-state target cleavage rate” value [2] was 0.00381 ± 0.0021.

For GGAGACCUAUCUAUACAACCUACUACCUUCA, the “pre-steady-state target cleavage rate” value [1] was 0.139 ± 0.017 and the “pre-steady-state target cleavage rate” value [2] was 0.0604 ± 0.023.

GGAGAGGAUACUAUACAACCUACUUACCUCA was tested, and the “pre-steady-state target cleavage rate” value [1] was 0.162 ± 0.015 and the “pre-steady-state target cleavage rate” value [2] was 0.00951 ± 0.004.

For GGAGACCAUACUAAACAACCUACUACCUCA, the “pre-steady-state target cleavage rate” value [1] was 0.153 ± 0.016 and the “pre-steady-state target cleavage rate” value [2] was 0.0127 ± 0.0048.

For GGAGACGAUACUAUACAACCUACUACCUUCA, the “pre-steady-state target cleavage rate” value [1] was 0.194 ± 0.018 and the “pre-steady-state target cleavage rate” value [2] was 0.0163 ± 0.0063.

In the case of GGAGACGAUUCUAUACAACGUACUACCUCA, the “pre-steady-state target cleavage rate” value [1] is reported as 0.0237 ± 0.0031 and the “pre-steady-state target cleavage rate” value [2] is reported as 0.00356 ± 0.0021.

GGAGUGGAUACUAUACAAGGUACUACCUCA was tested, and the “pre-steady-state target cleavage rate” value [1] was 0.0661 ± 0.0076 and the “pre-steady-state target cleavage rate” value [2] was 0.00342 ± 0.0019.

“GGAGACCAUACUAUACAACCUACUACCUCA [g2:g23:cont:t1A]” was tested, and the “pre-steady-state target cleavage rate” value [1] was 0.178 ± 0.023 and the “pre-steady-state target cleavage rate” value [2] was 0.0141 ± 0.0046.

With GGAGACCAUACUAUACAACCUUCUACCACA the “pre-steady-state target cleavage rate” value [1] was 0.00753 ± 0.0037 and the “pre-steady-state target cleavage rate” value [2] was 0.00301 ± 0.0027.

In the case of GGAGUGCAUACUAUUCAACCUACUACCUCA, the “pre-steady-state target cleavage rate” value [1] is reported as 0.182 ± 0.011 and the “pre-steady-state target cleavage rate” value [2] is reported as 0.00471 ± 0.0042.

In the case of GGAGUCGAUACUAAACAACCUACUACCUCA, the “pre-steady-state target cleavage rate” value [1] is reported as 0.183 ± 0.015 and the “pre-steady-state target cleavage rate” value [2] is reported as 0.00865 ± 0.0048.

With GGAGUGGAUACUAUACAACACUACUACCUCA the “pre-steady-state target cleavage rate” value [1] was 0.00621 ± 0.0026 and the “pre-steady-state target cleavage rate” value [2] was 0.00629 ± 0.003.

For GGAGACCUUAUCUAUACAACCUACUACCUCA, the “pre-steady-state target cleavage rate” value [1] was 0.115 ± 0.014 and the “pre-steady-state target cleavage rate” value [2] was 0.0368 ± 0.017.

For GGAGACGAUACUAAACAACCAACUACCUCA, the “pre-steady-state target cleavage rate” value [1] was 0.00769 ± 0.0028 and the “pre-steady-state target cleavage rate” value [2] was 0.0024 ± 0.0017.

GGAGACGAUACUAUAGAAGCUACUACCUCA was tested, and the “pre-steady-state target cleavage rate” value [1] was 0.16 ± 0.014 and the “pre-steady-state target cleavage rate” value [2] was 0.00294 ± 0.0013.

With GGAGUGGAUACGUAUACAACCUACUACCUCA the “pre-steady-state target cleavage rate” value [1] was 0.111 ± 0.0099 and the “pre-steady-state target cleavage rate” value [2] was 0.082 ± 0.03.

With GGAGACGAUUCUAUAGAACCUACUACCUCA the “pre-steady-state target cleavage rate” value [1] was 0.172 ± 0.012 and the “pre-steady-state target cleavage rate” value [2] was 0.00226 ± 0.0018.

GGAGAGGAUACUAUACAACCUACUAGCACA was tested, and the “pre-steady-state target cleavage rate” value [1] was 0.00642 ± 0.0042 and the “pre-steady-state target cleavage rate” value [2] was 0.00322 ± 0.0016.

With GGAGAGGAUACUAUACAACCUACUACCCA the “pre-steady-state target cleavage rate” value [1] was 0.0505 ± 0.014 and the “pre-steady-state target cleavage rate” value [2] was 0.0052 ± 0.0025.
